PubChem BioAssay (NCI)
This is part of a sample that, as a whole, favours compounds with a hit. Of some 79,000 tested, about 15% had one in any assay. Activity calls are given as the source filed them. Cut-off read from the data, not from the text of the source: active = growth inhibition above about 70%; inactive = the rest.

Columns and labels:
[1] = NCI Yeast Anticancer Drug Screen. Data for the wt1 strain (AID 149);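 note: 0% = growth of vehicle-treated wt1 cultures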; details: S. cerevisiae wt1 strain (SPY 50644) growth inhibition, active compounds read high
Procedure, shortened: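 The wt1 strain was treated with compounds, and growth was compared with vehicle-treated cultures to give inhibition.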

[2] = NCI Yeast Anticancer Drug Screen. Data for the rad50 strain (AID 155);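 note: 0% = growth of vehicle-only cultures of the same strain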; details: S. cerevisiae rad50 strain growth inhibition, active compounds read high
Procedure, shortened: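 Cells are treated with compound, grown, and their growth is then scored against vehicle-only cultures of the same repair-deficient yeast strain.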

[3] = NCI Yeast Anticancer Drug Screen. Data for the mec2-1 strain (AID 157); details: S. cerevisiae mec2-1 strain, active compounds read high
Procedure, shortened: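 Vehicle-treated cultures served as reference for growth inhibition of compound-exposed mec2-1 yeast.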

[4] = NCI Yeast Anticancer Drug Screen. Data for the sgs1 mgt1 strain (AID 161);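 note: 0% = growth of cultures given vehicle only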; details: S. cerevisiae sgs1 mgt1 strain, active compounds read high
Procedure, shortened: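 Mutant yeast exposed to compound; growth scored against vehicle-only wells.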

[5] = NCI Yeast Anticancer Drug Screen. Data for the CLN2oe strain (AID 163);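 note: 0% = growth of vehicle-only control cultures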; details: S. cerevisiae CLN2oe strain, active compounds read high
Procedure, shortened: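 Inhibition relative to vehicle-treated yeast is reported. Cells: strain with genetic alteration in cell-cycle control, grown with compound.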

[6] = NCI Yeast Anticancer Drug Screen. Data for the cln2 rad14 strain (AID 165);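 note: 0% = growth equal to vehicle treated cultures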; details: S. cerevisiae cln2 rad14 strain, active compounds read high
Procedure, shortened: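 Each compound was tested on cln2 rad14 yeast. Inhibition of growth was calculated against vehicle-exposed controls.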

[7] = NCI Yeast Anticancer Drug Screen. Data for the bub3 strain (AID 167); details: S. cerevisiae bub3 mutant strain, active compounds read high
Procedure, shortened: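 Part of a panel of yeast mutants defective in DNA damage repair or cell cycle regulation. Each strain is grown with compound, and inhibition is calculated relative to solvent-treated cultures.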

[8] = NCI Yeast Anticancer Drug Screen. Data for the wt2 strain (AID 169);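 note: 0% = growth of vehicle-treated yeast cultures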; details: S. cerevisiae wt2 strain growth inhibition, active compounds read high
Procedure, shortened: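 Inhibition of yeast growth was determined after compound treatment, normalised to controls receiving only vehicle.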

[9] = NCI Yeast Anticancer Drug Screen. Data for the mlh1 strain (AID 171);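 note: 0% = growth of vehicle-treated control cultures of the same strain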; details: S. cerevisiae mlh1 strain growth inhibition, active compounds read high
Procedure, shortened: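 Vehicle-normalised growth inhibition of a repair- or checkpoint-altered yeast strain following compound treatment.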

[10] = NCI Yeast Anticancer Drug Screen. Data for the sgs1 strain (AID 173);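 note: 0% = growth of vehicle-only control cultures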; details: S. cerevisiae sgs1 mutant, active compounds read high
Procedure, shortened: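 Screen format: yeast with repair or checkpoint alterations, compound exposure, growth read relative to vehicle.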

[11] = NCI Yeast Anticancer Drug Screen. Data for the mlh1 rad18 strain (AID 175); details: S. cerevisiae mlh1 rad18 strain growth inhibition, active compounds read high
Procedure, shortened: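 Vehicle-treated cultures served as the reference for growth inhibition in a yeast strain carrying DNA damage repair alterations exposed to each compound.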

[12] = NCI Yeast Anticancer Drug Screen. Data for the rad18 strain (AID 177); details: S. cerevisiae rad18 mutant growth inhibition, active compounds read high
Procedure, shortened: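 Test articles were incubated with altered yeast defective in DNA damage repair. Results are given as inhibition of growth versus vehicle.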

[13] = NCI Yeast Anticancer Drug Screen. Data for the rad50EPP+ strain (AID 151);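 note: 0% = growth of vehicle-treated control cultures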; details: S. cerevisiae rad50 mutant strain, active compounds read high
Procedure, shortened: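 In this screen, rad50EPP+ yeast were exposed to compounds. Growth inhibition was scored against vehicle-treated controls.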

[14] = NCI Yeast Anticancer Drug Screen. Data for the rad14 strain (AID 159);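 note: 0% = growth of vehicle-treated control cultures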; details: S. cerevisiae rad14 strain growth inhibition, active compounds read high
Procedure, shortened: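 Readout: yeast growth inhibition, referenced to vehicle-only cultures. Strain bears a defined alteration in DNA damage repair.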

[15] = at 5.0 µM (retest, dose inferred, filed as 0.5)
[16] = at 50.0 µM (retest, dose inferred, filed as 5.0)

Measured: growth inhibition

CNCC(O)c1ccc(O)c(O)c1.[Pt].c1ccc([PH+](c2ccccc2)c2ccccc2)cc1.c1ccc([PH+](c2ccccc2)c2ccccc2)cc1
inactive: [1]; at 1.2 µM -1% | [1]; at 3.7 µM -2% | [1]; at 11.0 µM -2% | [1]; at 33.0 µM 8% | [1]; at 100.0 µM 53% | [2]; at 1.2 µM -1% | [2]; at 3.7 µM -3% | [2]; [15] -8% | [2]; at 11.0 µM -1% | [3]; at 1.2 µM 3% | [3]; at 3.7 µM 6% | [3]; [15] -8% | [3]; at 11.0 µM 4% | [3]; at 33.0 µM 65% | [4]; [15] -2% | [4]; [16] -7% | [5]; at 1.2 µM 0% | [5]; at 3.7 µM -8% | [5]; at 11.0 µM 3% | [6]; [15] 17% | [7]; at 1.2 µM 0% | [7]; at 3.7 µM 1% | [7]; [15] -18% | [7]; at 11.0 µM -3% | [8]; at 1.2 µM -2% | [8]; at 3.7 µM -2% | [8]; at 11.0 µM 8% | [9]; at 1.2 µM -3% | [9]; at 3.7 µM -1% | [9]; at 11.0 µM 8% | [10]; at 1.2 µM 2% | [10]; at 3.7 µM 4% | [10]; at 11.0 µM 15% | [11]; [15] 13% | [12]; at 1.2 µM 0% | [12]; at 3.7 µM 2% | [12]; at 11.0 µM 19%
active: [2]; at 33.0 µM 96% | [2]; [16] 99% | [2]; at 50.0 µM 99% | [2]; at 100.0 µM 96% | [3]; [16] 99% | [3]; at 50.0 µM 98.8% | [3]; at 100.0 µM 97% | [4]; at 50.0 µM 99.1% | [5]; at 33.0 µM 93% | [5]; at 100.0 µM 96% | [6]; [16] 99% | [6]; at 50.0 µM 98.8% | [7]; at 33.0 µM 75% | [7]; [16] 99% | [7]; at 50.0 µM 98.8% | [7]; at 100.0 µM 96% | [8]; at 33.0 µM 98% | [8]; at 100.0 µM 98% | [9]; at 33.0 µM 91% | [9]; at 100.0 µM 97% | [10]; at 33.0 µM 86% | [10]; at 100.0 µM 97% | [11]; [16] 99% | [11]; at 50.0 µM 99% | [12]; at 33.0 µM 80% | [12]; at 100.0 µM 96%

CCN(CC)CC.CCOc1ccc(NC(=O)N=C=[N-])cc1.[CH-]1CCCCC1.[CH-]1CCCCC1.[CH-]1CCCCC1.[Cl-].[Sn+4]
active: [2]; [15] 99% | [2]; [16] 99% | [2]; at 50.0 µM 87.2% | [3]; [15] 100% | [3]; [16] 99% | [3]; at 50.0 µM 88.4% | [4]; [15] 99% | [4]; [16] 99% | [4]; at 50.0 µM 90.2% | [6]; [15] 99% | [6]; [16] 99% | [6]; at 50.0 µM 89.5% | [7]; [15] 99% | [7]; [16] 99% | [7]; at 50.0 µM 89.2% | [11]; [15] 99% | [11]; [16] 99%

C=C[C@H]1CN2CC[C@H]1C[C@@H]2[C@@H](O)c1ccnc2ccccc12
inactive: [1]; at 1.2 µM -1% | [1]; at 3.7 µM -2% | [1]; at 11.0 µM -4% | [1]; at 33.0 µM -2% | [1]; at 100.0 µM -2% | [13]; at 1.2 µM -1% | [13]; at 3.7 µM 0% | [13]; at 11.0 µM -2% | [13]; at 33.0 µM -3% | [13]; at 100.0 µM -3% | [2]; at 1.2 µM 2% | [2]; at 3.7 µM 10% | [2]; [15] 2% | [2]; at 11.0 µM 3% | [2]; at 33.0 µM 2% | [2]; [16] 13% | [2]; at 50.0 µM -1.45% | [2]; at 100.0 µM -2% | [3]; at 1.2 µM -1% | [3]; at 3.7 µM 3% | [3]; [15] 8% | [3]; at 11.0 µM 4% | [3]; at 33.0 µM 2% | [3]; [16] 7% | [3]; at 50.0 µM -40.6% | [3]; at 100.0 µM -5% | [14]; at 1.2 µM -3% | [14]; at 3.7 µM -9% | [14]; at 11.0 µM -2% | [14]; at 33.0 µM 0% | [14]; at 100.0 µM 1% | [4]; [15] -10% | [4]; [16] -1% | [4]; at 50.0 µM -11.9% | [6]; [15] 44% | [6]; [16] 14% | [6]; at 50.0 µM 8.55% | [7]; at 1.2 µM 3% | [7]; at 3.7 µM -6% | [7]; [15] -8% | [7]; at 11.0 µM 1% | [7]; at 33.0 µM 1% | [7]; [16] -1% | [7]; at 50.0 µM -7.5% | [7]; at 100.0 µM 1% | [8]; at 1.2 µM 0% | [8]; at 3.7 µM 1% | [8]; at 11.0 µM 0% | [8]; at 33.0 µM -2% | [8]; at 100.0 µM 1% | [9]; at 1.2 µM -2% | [9]; at 3.7 µM 1% | [9]; at 11.0 µM -6% | [9]; at 33.0 µM -7% | [9]; at 100.0 µM 9% | [10]; at 1.2 µM -3% | [10]; at 3.7 µM -5% | [10]; at 11.0 µM -6% | [10]; at 33.0 µM -7% | [10]; at 100.0 µM -6% | [11]; [15] 2% | [11]; [16] 8% | [11]; at 50.0 µM 7.65% | [12]; at 1.2 µM -2% | [12]; at 3.7 µM -2% | [12]; at 11.0 µM -9% | [12]; at 33.0 µM -17% | [12]; at 100.0 µM -28%

CC(=O)[O-].O=C([CH-]C(=O)c1ccccc1)c1ccccc1.O=C([CH-]C(=O)c1ccccc1)c1ccccc1.[Sm+3]
active: [2]; at 11.0 µM 79% | [2]; at 33.0 µM 96% | [2]; at 50.0 µM 90.8% | [2]; at 100.0 µM 98% | [3]; at 33.0 µM 97% | [3]; at 50.0 µM 93% | [3]; at 100.0 µM 98% | [4]; at 50.0 µM 92.8% | [7]; at 11.0 µM 84% | [7]; at 33.0 µM 97% | [7]; at 50.0 µM 90.8% | [7]; at 100.0 µM 98% | [11]; at 50.0 µM 90.2%
inactive: [2]; at 1.2 µM 9% | [2]; at 3.7 µM -5% | [2]; [15] 55% | [2]; [16] 55% | [3]; at 1.2 µM -2% | [3]; at 3.7 µM 5% | [3]; [15] 42% | [3]; at 11.0 µM 47% | [3]; [16] 42% | [4]; [15] 50% | [4]; [16] 50% | [7]; at 1.2 µM 16% | [7]; at 3.7 µM 19% | [7]; [15] 52% | [7]; [16] 52% | [11]; [15] 44% | [11]; [16] 44%
